# Source: PubChem BioAssay
# Only some compounds are listed: those with a hit (about 21% of all), similar ones and a draw of the others.
# Pf growth 48h = P. falciparum growth inhibition at 48 hours (one generation); hit rate 5.9% among 310,000; AID 504832; P. falciparum luciferase growth in erythrocytes, 48 h; Potency, µM (titrated, usually from 28.7 µM), for the others: at the highest dose activity change, negative = inhibition, most hits filed as inhibitors; further: potency means the concentration at half of the fitted maximal effect; on the % scale 0 is the no-effect control and ±100 the full control effect
#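 Erythrocytes infected with P. falciparum carrying an integrated firefly luciferase reporter (2% hematocrit, 0.1% parasitemia final) were exposed to compounds in RPMI 1640 with 0.5% Albumax at 37 C, 5% CO2. Growth inhibition was scored as reduced luminescence.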
# Shiga toxin inh = Shiga toxin inhibition; Vero cells, Shiga toxin protein synthesis inhibition reporter; inhibition, % at 38.7 µM; hit rate 9.2% among 290,000; AID 2315; in the data active means inhibition mostly above about 28%, no sharp cut-off; inactive means mostly below about 43%; further: 0% is about no effect
# Cycloheximide cs = counter-screen for Shiga toxin inhibitors: cycloheximide protein synthesis inhibition; cell reporter, cycloheximide protein synthesis inhibition counterscreen; max response, %; hit rate 12% among 300,000; in the data active means max response mostly above about 13%, no sharp cut-off; inactive means mostly below about 14%; further: read at 38.3 µM for the half of the compounds with a filed dose; 0% is about no effect
# NS1 inh = blocks influenza NS1 protein function | hit rate 0.4% among 270,000 | Potency, µM (doses to about 46.1 µM), for the others: at the highest dose activity, positive = more growth; calls by dose curve; further: potency means the concentration at half of the fitted maximal effect; actives are rising curves; nearly all actives have a fitted effect of over 50% in size
#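 S. cerevisiae expressing influenza A NS1, grown in glucose, washed, then diluted 1:100 into pH 6.0 -URA galactose medium with 23 nl compound. Growth recovery read as OD600; NS1-free strain serves as control.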
# Pf growth 96h = P. falciparum growth inhibition at 96 hours; P. falciparum luciferase reporter growth, 96 h; Potency, µM (doses to about 28.7 µM), without a hit: at the highest dose activity change, negative = inhibition, actives largely listed as inhibitors; hit rate 6.9% among 320,000; further: potency means the concentration at half of the fitted maximal effect; on the % scale 0 is the no-effect control and ±100 the full control effect
#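 Readout is luminescence from an integrated firefly luciferase in P. falciparum. Red cells, 2% hematocrit and 0.05% parasitemia final, were cultured with compound through two parasite generations (96 hours) at 37 C, 5% CO2.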
# Starred values were filed as active, the others as inactive; ? = inconclusive; nt = not tested or not shown; + = active, no number. Unless noted, the call rests on the fitted dose curve; in most records, active means well fitted inhibition curve with a large enough effect; inconclusive means small, poorly fitted or top-dose-only effect, or another doubt; inactive means no such curve, though single readings can be large or run the other way.
SMILES,Pf growth 48h,Shiga toxin inh,Cycloheximide cs,NS1 inh,Pf growth 96h
Cc1ccc(CNS(=O)(=O)c2c(C)[nH]c(C)c2C(=O)N2CCCCC2)o1,-8%,17,2,2%,13µM*
CCOC(=O)N1CCN([N+]([O-])=NOc2cc(O/N=[N+](\[O-])N(C)C)c([N+](=O)[O-])cc2[N+](=O)[O-])CC1,nt,-4,-1,nt,nt
CCOC(=O)c1ccc(NCCOC)c([N+](=O)[O-])c1,86%,88*,40*,-3%,6%
COc1ccc(OCc2cc(C(=O)N(Cc3nccn3C)C(C)C)no2)c2ccccc12,-15%,47*,43*,-29%,-3%
CC1=CC(=C2C(=O)c3ccccc3C2=O)C=C(C)N1C,132%,40,26*,0%,-3%
CCOC(=O)[C@H]1[C@H]2COc3ccc(Cl)cc3[C@@H]2N2C(=O)CN(Cc3ccc(C)cc3)C(=O)[C@@]12C,12µM*,nt,nt,nt,?
Cc1cc2oc(=O)cc(CN3CCN(C/C=C/c4ccccc4)CC3)c2cc1O,2.9µM*,7,-3,-44%,nt
CCc1ccccc1N(CC)C(=O)CCc1nc(-c2ccc(C)cc2)no1,?,15,5,-153%,nt
COC(=O)C1=C(C)N(Cc2ccccc2)C(=NCCN2CCOCC2)N[C@H]1CCc1ccccc1,-1%,-7,-2,7%,2%
O=C(CNC(=O)c1ccccc1)NCC1COc2ccccc2O1 (configuration not stated),nt,-12,2,16%,-29%
CCN(Cc1ccncc1)Cc1cn[nH]c1-c1cc(OC)c(OC)c(OC)c1,?,-13,-2,1%,9.3µM*
Cn1c(-c2ccc(F)cc2)cnc1NCc1ccc(F)cc1,?,28,6,-14%,?
COC(=O)c1c(C)oc(C)c1S(=O)(=O)N1CCOCC1,34%,-6,1,2%,63%
COc1ccc(NC(=O)CCS(=O)(=O)c2cccc3nonc23)cc1Cl,-15%,-5,-1,13%,-17%
CSc1cc2c(cc1C(F)(F)F)N(C(=O)Nc1cccnc1)CC2,nt,-4,-3,nt,nt
Cc1cccc(NC(=O)c2ccc3c(c2)OCCO3)n1,251%,50*,45*,-6%,361%
Cc1ccc2nc(NC(=O)c3ccc(-c4nc5ccccc5s4)s3)sc2c1,132%,86*,51*,25%,164%
COc1cccc(C(=O)Nc2ccc3nc4n(c(=O)c3c2)CCCC4)c1,13%,56*,23*,-3%,78%
CC(C)c1ccc(S(=O)(=O)N2CCN(C(=O)C3CCN(C(=O)c4ccc(F)cc4)CC3)CC2)cc1,?,4,2,-6%,?
CCC(=O)c1ccc(OCC(=O)OCC(=O)N2CCc3ccccc32)cc1,18%,nt,nt,nt,2%
CC(C)(C)C(=O)N1CCN(CCN2C(=O)c3cccc4cccc(c34)C2=O)CC1,-17%,-1,1,11%,-29%
C=CCOc1ccc(/C=N/NC(=O)C(=O)Nc2ccccn2)cc1OC,7%,31,12*,12%,4.1µM*
CC12CCC(=O)N1C(C(=O)N1CCN(c3cccc(Cl)c3)CC1)CS2 (configuration not stated),-26%,nt,nt,nt,?
O=C(N/N=C/c1cc([N+](=O)[O-])ccc1O)c1cccc(N2CCCC2=O)c1,?,-4,-3,-1%,33%
CC(=O)c1ccc(NC(=O)C(C)n2c3ccccc3c3nc(=O)cc(C)n32)cc1 (configuration not stated),?,-8,-1,8%,?
SMILES,Pf growth 48h,Shiga toxin inh,Cycloheximide cs,NS1 inh,Pf growth 96h
CO[C@@H](COC(N)=O)C1=C(N2CC2)C(=O)C(C)=C(N2CC2)C1=O,0.6µM*,nt,nt,nt,0.54µM*
O=C(COC(=O)Cc1ccc(Br)cc1)NC1CC1,-17%,nt,nt,nt,-28%
COc1cc(C(=O)NCc2cc3ccccc3n2C)cc(OC)c1OC,9%,nt,-1,27%,33%
Cc1ccnn1CC(=O)N/N=C/c1ccc2c(c1)OCO2,13%,37,18*,10%,14%
O=C(Nc1ccc(F)cc1)N1CCC(c2nc3c(nnn3Cc3cccc(Cl)c3)c(=O)[nH]2)CC1,?,-6,-3,16%,319%
O=C(c1ccc(N2CCCC2=O)cc1)N1CCN(c2cccc(C(F)(F)F)c2)CC1,-18%,nt,nt,nt,0%
COc1ccc(-c2cc(C(=O)Nc3ccc4c(c3)OCO4)no2)cc1,43%,20,7,-8%,-1%
O=C(C[N+]1(CC#Cc2ccccc2)CCOCC1)c1ccc(Cl)cc1,?,6,8,nt,40%
Cc1ccc(-c2nc3ccccc3c(=O)n2CCCN2CCOCC2)cc1,-8%,54*,15,1%,?
Cc1ccc(S(=O)(=O)NCc2cc(=O)n(C)c(=O)n2C)cc1C,24%,4,-1,25%,47%
COc1ccc(-c2nnc3n2N=C(c2ccc(OC)c(OC)c2)CS3)c(OC)c1,nt,15,0,nt,nt
O=c1cc(CSc2nnc(COc3ccccc3)o2)c2ccccc2[nH]1,?,-7,6,0%,13%
O=C(NCC(=O)N1CCOCC1)c1ccccc1,56%,55*,15*,0%,41%
CC(=O)C(C(c1ccccc1)c1c[nH]c2ccccc12)[N+](=O)[O-] (configuration not stated),-18%,-12,-4,7%,-9%
Cc1[nH]c2ccccc2c1C(=O)CSc1nncn1C,-3%,-2,-1,0%,2%
CC(=O)c1ccc(N2CCN(C(=S)NCc3ccco3)CC2)cc1,-4%,24,0,nt,13µM*
Cc1ccsc1C(=O)NNC(=O)C1CC=CCC1C(=O)O (configuration not stated),20%,+,45*,21%,-2%
O=C(NCCc1ccc2c(c1)OCCO2)c1ccccn1,165%,78*,42*,-10%,223%
Cc1ccc(O)c(-c2cc(-c3cccc(F)c3)n[nH]2)c1,8.3µM*,60,24*,-88%,nt
CC(=O)Nc1ccc(NC(=O)COc2ccc(Cl)cc2Cl)cc1,-18%,39,26,3%,-19%
N#CCCn1nnc(-c2ccccc2F)n1,nt,-16,-4,3%,42%
NNC(=O)COc1ccc(C(F)(F)F)cc1,1%,-9,-4,-2%,0%
COc1ccc(C2C(C(C)=O)=C(O)C(=O)N2c2cccnc2)cc1OC (configuration not stated),nt,-20,0,3%,39%
COC(=O)c1cc(NC(=O)CN2CCc3cc4c(cc3C2)OCCCO4)cc(C(=O)OC)c1,-6%,-4,-1,16%,9.3µM*
COc1cccc(COc2ccc3ccc(=O)oc3c2)c1,139%,65*,35*,-7%,163%
Cc1cc(Br)ccc1NC(=O)c1ccco1,?,nt,13,-22%,?
CC(=O)Oc1ccc2c(c1)O/C(=C\c1ccncc1)C2=O,-15%,7,2,-1%,?
COC(=O)[C@@H](NCc1cccc(CN[C@H](C(=O)OC)c2ccccc2)c1)c1ccccc1,?,-10,-3,-18%,-26%
